From PubChem BioAssay (NCI)
This is part of a sample that, as a whole, favours compounds with a hit. Of some 79,000 tested, about 15% had one in any assay. A number with no mark means an inactive call. Activity calls are given as the source filed them. Rule as the data show it: active = growth inhibition above about 70%; inactive = the rest.

How the values were obtained:
[1] = NCI Yeast Anticancer Drug Screen. Data for the rad50 strain (AID 155);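 also: 0% = growth of vehicle-only cultures of the same strain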; settings: S. cerevisiae rad50 strain growth inhibition, stronger effect = higher value
Summary of the method: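 Inhibition values express reduced yeast growth in compound-treated cultures relative to vehicle-treated controls.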

[2] = NCI Yeast Anticancer Drug Screen. Data for the mec2-1 strain (AID 157); settings: S. cerevisiae mec2-1 strain, stronger effect = higher value
Summary of the method: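 mec2-1 yeast strain, carrying an alteration in DNA damage repair or cell cycle control, was exposed to compounds; growth inhibition was measured relative to vehicle-treated controls.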

[3] = NCI Yeast Anticancer Drug Screen. Data for the sgs1 mgt1 strain (AID 161);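 also: 0% = growth of cultures given vehicle only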; settings: S. cerevisiae sgs1 mgt1 strain, stronger effect = higher value
Summary of the method: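 Compounds are added to genetically altered yeast, and growth is compared with cultures given vehicle alone to give percent inhibition.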

[4] = NCI Yeast Anticancer Drug Screen. Data for the cln2 rad14 strain (AID 165);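 also: 0% = growth equal to vehicle treated cultures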; settings: S. cerevisiae cln2 rad14 strain, stronger effect = higher value
Summary of the method: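 Yeast carrying cln2 and rad14 alterations (cell cycle control and DNA damage repair) were exposed to compounds. Growth inhibition was measured against vehicle-treated controls.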

[5] = NCI Yeast Anticancer Drug Screen. Data for the bub3 strain (AID 167); settings: S. cerevisiae bub3 mutant strain, stronger effect = higher value
Summary of the method: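 Steps: expose the mutant yeast strain to compound; grow alongside vehicle-treated cultures; measure growth; express inhibition against the vehicle cultures.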

[6] = NCI Yeast Anticancer Drug Screen. Data for the mlh1 rad18 strain (AID 175); settings: S. cerevisiae mlh1 rad18 strain growth inhibition, stronger effect = higher value
Summary of the method: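 Growth inhibition of the yeast strain was measured after compound exposure and expressed relative to vehicle-treated controls. The strain carries defined defects in DNA damage repair.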

[7] = at 5.0 µM (retest, dose inferred, filed as 0.5)
[8] = at 50.0 µM (retest, dose inferred, filed as 5.0)

| Structure (SMILES) | growth inhibition [1, 7] | growth inhibition [1, 8] | growth inhibition ([1]; at 50.0 µM) | growth inhibition [2, 7] | growth inhibition [2, 8] | growth inhibition ([2]; at 50.0 µM) | growth inhibition [3, 7] | growth inhibition [3, 8] | growth inhibition ([3]; at 50.0 µM) | growth inhibition [4, 7] | growth inhibition [4, 8] | growth inhibition ([4]; at 50.0 µM) | growth inhibition [5, 7] | growth inhibition [5, 8] | growth inhibition ([5]; at 50.0 µM) | growth inhibition [6, 7] | growth inhibition [6, 8] | growth inhibition ([6]; at 50.0 µM) |
| --- | --- | --- | --- | --- | --- | --- | --- | --- | --- | --- | --- | --- | --- | --- | --- | --- | --- | --- |
| N#CC(C(=O)CCc1nc2ccccc2[nH]1)c1c(Cl)cccc1Cl (configuration not stated) | -14% | 19% | -21.2% | 4% | 12% | 8.05% | 7% | 2% | 19.6% | -5% | 3% | -30.1% | -2% | 6% | 6.75% | -1% | 0% | 16.1% |
| CC(=O)Oc1ccc(/C=C/c2ccncc2)cc1 | -164% | -78% | 67.8% | -47% | -33% | 44% | -65% | 7% | 60% | -58% | -32% | 50.1% | -58% | 6% | 84.7% (active) | -157% | -69% | 48.2% |
| CC1(C)CC[C@]2(C(=O)O)[C@H](O)C[C@]3(C)C(=CC[C@@H]4[C@@]5(C)CC[C@H](OC6OCC(O)C(O)C6OC6OCC(O)C(O)C6OC6OCC(O)C(O)C6O)C(C)(C)[C@@H]5CC[C@]43C)[C@@H]2C1 (some centres not stated) | 5% | 7% | 51.9% | 12% | 54% | 57.1% | 8% | 33% | -13.4% | 14% | 100% (active) | 54% | 14% | 100% (active) | 48.8% | 5% | 53% | 52% |
| CCCc1cc2c(cc1CN(C#N)Cc1cc3c(cc1CCC)OCO3)OCO2 | -4% | 54% | 95.3% (active) | 2% | 84% (active) | 96.3% (active) | 1% | 57% | 93.2% (active) | -2% | 60% | 95.8% (active) | -4% | 87% (active) | 97% (active) | -1% | 73% (active) | 95% (active) |
| O=[N+]([O-])c1ccc2nc(CCl)[nH]c2c1 | 46% | 80% (active) | 73.2% (active) | 37% | 74% (active) | 65.5% | 42% | 83% (active) | 75% (active) | 35% | 56% | 61% | 43% | 84% (active) | 74% (active) | 49% | 87% (active) | 73.3% (active) |
| CC(C)(C)CC(C)(C)N[P+](NC(C)(C)CC(C)(C)C)(NC(C)(C)CC(C)(C)C)NC(C)(C)CC(C)(C)C | 89% (active) | 98% (active) | 83.2% (active) | 97% (active) | 99% (active) | 88.3% (active) | 81% (active) | 99% (active) | 91.5% (active) | 84% (active) | 99% (active) | 90.7% (active) | 96% (active) | 99% (active) | 90.5% (active) | 94% (active) | 98% (active) | 90.7% (active) |
| COc1ccc(Cc2c3ccccc3cc[n+]2C)cc1Oc1ccc(Cc2c3ccccc3cc[n+]2C)cc1 | 2% | 87% (active) | 51.5% | -1% | 92% (active) | 43.8% | 2% | 93% (active) | 76.5% (active) | -14% | 84% (active) | -26.7% | -2% | 96% (active) | 40.9% | -2% | 96% (active) | 85.9% (active) |
| CN1C(=O)c2ccccc2C1(c1ccccc1)c1ccccc1 | 0% | 90% (active) | 30.1% | 2% | 96% (active) | 14.8% | 4% | 98% (active) | 20.9% | 13% | 37% | 43.1% | 5% | 62% | 45.1% | 15% | 95% (active) | 56.9% |
| COC(=O)C1(Cc2ccc3c(c2)CCC3)Cc2ccccc2C1O (configuration not stated) | -3% | 99% (active) | 76.5% (active) | -40% | 99% (active) | 84.1% (active) | -44% | 99% (active) | 86.2% (active) | 1% | 99% (active) | 89.8% (active) | -14% | 99% (active) | 89.6% (active) | -21% | 99% (active) | 91% (active) |
